Results filed as inconclusive are left out. The source made the active and inactive calls. Unless noted, calls come from the whole dose curve; as a rule, active = well fitted curve in the direction sought with a large enough effect in the repeat runs; inconclusive = weak or mixed curves; inactive = no such curve, though single readings can be large; an effect the other way counts as inactive or inconclusive.
What was measured:
[1] = target: Thyrotropin receptor (Homo sapiens) (UniProt P16473); assay: qHTS assay to identify small molecule antagonists of the thyroid stimulating hormone receptor (TSHR) signaling pathway (AID 1259385; calls by dose curve; note: nearly all actives have a fitted effect of over 20% in size)
Summary of the method: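 Antagonist mode: compound-treated TSHR-expressing HEK293 cells were stimulated with 1.5 ng/mL TSH (final) in presence of Ro20-1724 for 30 min at RT. HTRF cAMP detection after 1 h; each compound tested at 15 concentrations, triplicate.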

[2] = qHTS assay to identify small molecule agonists of the estrogen receptor alpha (ER-alpha) signaling pathway in the presence of an antagonist - cell viability counter screen (AID 1259386); note: series mostly up to about 92 µM; nearly all actives have a fitted effect of over 30% in size
Summary of the method: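 Compounds tested at 15 concentrations for 22 h at 37C alongside 10.0nM (final) ICI-182,780 antagonist, in VM7Luc4E2 cells grown in phenol red-free, charcoal-stripped medium. Viability read by CellTiter-Fluor fluorescence after 1 h reagent incubation.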

[3] = target: Progesterone receptor (Homo sapiens) (UniProt P06401); assay: qHTS assay to identify small molecule agonists of the progesterone receptor (PR) signaling pathway (AID 1346784; calls by dose curve; note: nearly all actives have a fitted effect of over 30% in size)
Summary of the method: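 Reporter assay, GripTite PR-UAS-bla HEK 293T cells: 16 hr exposure to DMSO-dissolved compounds at 37C, 5% CO2, in steroid-depleted (2% charcoal-stripped FBS) medium; beta-lactamase measured by FRET fluorescence.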

[4] = target: Progesterone receptor (Homo sapiens) (UniProt P06401); assay: qHTS assay to identify small molecule antagonists of the progesterone receptor (PR) signaling pathway (AID 1346795; active = well fitted inhibition curve with a large enough effect in the signal ratio in the repeat runs, not every such curve was filed as active; the % refers to the signal ratio)
Summary of the method: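 Stimulus R5020 at 1 nM final; cells HEK293T PR-UAS-bla; medium with 2% charcoal-stripped FBS; compound exposure 16 hr at 37C, 5% CO2; detection by FRET beta-lactamase substrate, 2 hr, room temperature.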

[5] = qHTS assay to identify small molecule antagonists of the progesterone receptor (PR) signaling pathway - cell viability counter screen (AID 1346798); note: series mostly up to about 92 µM; nearly all actives have a fitted effect of over 50% in size
Summary of the method: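 In the same plates used for the beta-lactamase readout, cell viability of compound- and R5020-treated PR-UAS-bla HEK293T cells (16 hr, 37C) was assessed by CellTiter-Glo luminescence.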

[6] = qHTS assay to identify small molecule agonists of the progesterone receptor (PR) signaling pathway - cell viability counter screen (AID 1346799; calls by dose curve; note: nearly all actives have a fitted effect of over 45% in size)
Summary of the method: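 Multiplexed viability read: CellTiter-Glo luminescence, 30 min RT, following LiveBLAzer FRET measurement on PR-UAS-bla HEK293T cells exposed to compounds 16 hr.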

[7] = qHTS assay to identify small molecule antagonists of the TGF-beta/Smad signaling pathway - cell viability counter screen (AID 1346824); note: nearly all actives have a fitted effect of over 50% in size
Summary of the method: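 Cytotoxicity counter-screen run in the same wells as the beta-lactamase Smad reporter read: CellTiter-Glo luminescence after 30 min at room temperature. HEK 293T SBE-bla cells had 5 hr compound exposure at 37 C with TGF-beta1 (0.25 ng/mL stock).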

[8] = qHTS assay to identify small molecule agonists of the TGF-beta/Smad signaling pathway - cell viability counter screen (AID 1346829); note: top concentration of the series differs between compounds; nearly all actives have a fitted effect of over 45% in size
Summary of the method: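 After overnight seating at 37 C and 5% CO2, reporter cells got compounds for 5 hr and FRET substrate for 2 hr; cell viability then came from CellTiter-Glo luminescence.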

[9] = qHTS assay to identify small molecule agonists of the TGF-beta/Smad signaling pathway (AID 1346859; active = well fitted activation curve with a large enough effect in the signal ratio in the repeat runs, not every such curve was filed as active; the % refers to the signal ratio; note: series mostly up to about 77 µM)
Summary of the method: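 Screening used HEK 293T SBE-bla cells at 4,000/well. Test agents: 5 hr, 37 C. Detection: FRET substrate, 2 hr RT, then excitation 405 nm with emissions at 460 and 530 nm.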

[10] = target: Thyrotropin-releasing hormone receptor (Homo sapiens) (UniProt P34981); assay: qHTS assay to identify small molecule antagonists of the thyrotropin-releasing hormone receptor (TRHR) signaling pathway (AID 1346877; active = well fitted inhibition curve with a large enough effect in the repeat runs, not every such curve was filed as active; note: series mostly up to about 51 µM)
Summary of the method: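 Antagonist mode: after a 5 min room-temperature compound exposure, cells were stimulated with 1 nM (final) TRH. Dye-loaded TRHR-HEK293 cells were used, and calcium-dependent fluorescence was followed for 3 min, with 15-point titrations run in triplicate.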

[11] = target: Thyrotropin-releasing hormone receptor (Homo sapiens) (UniProt P34981); assay: qHTS assay to identify small molecule agonists of the thyrotropin-releasing hormone receptor (TRHR) signaling pathway (AID 1346891; calls by dose curve; note: series mostly up to about 58 µM)
Summary of the method: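 Readout was intracellular calcium fluorescence in TRHR-Hek293 cells. Cells were incubated 18 h, dye-loaded 2 h at 37 °C, and treated with compound in agonist mode.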

[12] = Human pregnane X receptor (PXR) small molecule agonists, qHTS cell viability counter screen (AID 1346977); note: nearly all actives have a fitted effect of over 50% in size
Summary of the method: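 In each well, the PXR reporter HepG2 line was checked for viability: CellTiter-Fluor reagent added 23hr post-dosing, fluorescence read after 1hr incubation at 37C.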

[13] = Caspase-3/7 induction in CHO-K1 cells by small molecules, qHTS cell viability counter screen (AID 1346979); note: nearly all actives have a fitted effect of over 35% in size
Summary of the method: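 Following a 5hr settling period, CHO-K1 cells at 1,500 per well received DMSO-dissolved compounds. Cell viability was quantified 16hr later by CellTiter-Fluor fluorescence, measured after 1hr with reagent at 37C.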

[14] = Caspase-3/7 induction in CHO-K1 cells by small molecules, qHTS assay (AID 1346980); note: nearly all actives have a fitted effect of over 15% in size
Summary of the method: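 Luminescent Caspase-Glo 3/7 read (30min, room temperature) quantified apoptosis induction. Cells were wild-type CHO-K1, treated with compound for 17hr at 37 C and 5% CO2.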

[15] = Caspase-3/7 induction in HepG2 cells by small molecules, qHTS cell viability counter screen (AID 1346981); note: series mostly up to about 92 µM; nearly all actives have a fitted effect of over 30% in size
Summary of the method: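 CellTiter-Fluor fluorescence measured viability in the same wells used for Caspase-Glo 3/7. HepG2 (wild type) at 2,000 cells/well were pre-incubated 5 hr, dosed, and given reagent at 16 hr, with 1 hr further at 37C.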

[16] = target: Nuclear receptor subfamily 1 group I member 2 (Homo sapiens) (UniProt O75469); assay: Human pregnane X receptor (PXR) small molecule agonists, qHTS assay (AID 1346982); note: nearly all actives have a fitted effect of over 35% in size; note: potency is the fitted concentration of half-maximal effect
Summary of the method: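 Agonist mode: luminescence from ONE-Glo after 24 h compound exposure at 37C in HepG2 cells carrying hPXR-responsive CYP3A4 luciferase, plated in charcoal-stripped serum medium 5 h beforehand.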

[17] = Caspase-3/7 induction in HepG2 cells by small molecules, qHTS assay (AID 1346978); note: nearly all actives have a fitted effect of over 15% in size
Summary of the method: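 Caspase-3/7 induction was measured by Caspase-Glo 3/7 luminescence (30 min, room temperature) after a 17 hr compound exposure of wild-type HepG2 cells seeded at 2,000 per well and pre-incubated 5 hr.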

[18] = target: Nuclear receptor subfamily 1 group I member 2 (Rattus norvegicus) (UniProt Q9R1A7); assay: Rat pregnane X receptor (rPXR) activation by small molecules, qHTS assay (AID 1346983); details: rPXR luciferase reporter cells, One-Glo luminescence, 24 h; max activation: hits give high values; note: nearly all actives have a fitted effect of over 20% in size
Summary of the method: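 Luminescent readout (One-Glo luciferase, 30 min room temperature) followed 24 hr compound treatment at 37 C of rPXR cells plated 2,000 per well and preincubated 5hr; qHTS format with compounds delivered in DMSO.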

[19] = target: Nuclear receptor subfamily 1 group I member 2 (Homo sapiens) (UniProt O75469); assay: CYP3A4 induction through human pregnane X receptor (PXR) by small molecules, qHTS assay (AID 1346984); note: nearly all actives have a fitted effect of over 40% in size
Summary of the method: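 Read-out is luminescence after One-Glo addition, following a 3 hr, 37C incubation with Luciferin-IPA CYP3A4 substrate (3uM final). Before that, compounds were on DPX-2 cells (HepG2 co-transfected with PXR element plus CYP3A4-promoter luciferase) for 24 hr at 37C.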

[20] = target: Nuclear receptor subfamily 1 group I member 2 (Homo sapiens) (UniProt O75469); assay: Human pregnane X receptor (PXR) activation by small molecules, qHTS assay (AID 1346985); note: nearly all actives have a fitted effect of over 40% in size
Summary of the method: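 DPX-2 cells (HepG2 co-transfected with a PXR response element and a CYP3A4-promoter luciferase construct) were seeded at 2,000 per well, rested 5 hr at 37C, then exposed to DMSO-dissolved compounds for 24 hr. Activation was read as luciferase luminescence.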
% is set by controls: 0 for no effect and ±100 for the full control effect.

Chain of Progesterone receptor (Homo sapiens) (P06401 whole entry, looked up): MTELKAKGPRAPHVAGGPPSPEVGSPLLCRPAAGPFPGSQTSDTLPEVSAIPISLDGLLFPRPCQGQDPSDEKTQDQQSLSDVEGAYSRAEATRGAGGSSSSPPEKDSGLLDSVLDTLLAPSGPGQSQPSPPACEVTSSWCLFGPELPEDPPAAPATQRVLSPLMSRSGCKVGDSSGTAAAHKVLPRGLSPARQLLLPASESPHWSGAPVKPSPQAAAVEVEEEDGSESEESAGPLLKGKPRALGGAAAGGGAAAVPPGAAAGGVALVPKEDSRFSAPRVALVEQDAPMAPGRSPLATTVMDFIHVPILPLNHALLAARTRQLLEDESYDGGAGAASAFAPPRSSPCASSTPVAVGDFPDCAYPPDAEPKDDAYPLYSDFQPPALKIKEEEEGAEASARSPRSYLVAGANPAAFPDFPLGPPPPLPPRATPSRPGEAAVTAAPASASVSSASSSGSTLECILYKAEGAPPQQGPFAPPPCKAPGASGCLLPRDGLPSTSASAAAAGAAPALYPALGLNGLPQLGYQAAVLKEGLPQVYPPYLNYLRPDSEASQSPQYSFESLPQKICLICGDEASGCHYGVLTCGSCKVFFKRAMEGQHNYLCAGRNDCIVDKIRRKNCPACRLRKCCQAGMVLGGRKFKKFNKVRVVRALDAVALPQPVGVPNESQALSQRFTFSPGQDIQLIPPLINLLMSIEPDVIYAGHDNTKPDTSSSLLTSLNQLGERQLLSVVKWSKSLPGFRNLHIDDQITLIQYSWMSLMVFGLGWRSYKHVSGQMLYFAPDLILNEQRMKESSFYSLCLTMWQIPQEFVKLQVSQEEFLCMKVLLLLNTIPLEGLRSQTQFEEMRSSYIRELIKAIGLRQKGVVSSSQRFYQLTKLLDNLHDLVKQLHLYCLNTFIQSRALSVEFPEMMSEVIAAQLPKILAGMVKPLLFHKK
Chain of Thyrotropin-releasing hormone receptor (Homo sapiens) (P34981 whole entry, looked up): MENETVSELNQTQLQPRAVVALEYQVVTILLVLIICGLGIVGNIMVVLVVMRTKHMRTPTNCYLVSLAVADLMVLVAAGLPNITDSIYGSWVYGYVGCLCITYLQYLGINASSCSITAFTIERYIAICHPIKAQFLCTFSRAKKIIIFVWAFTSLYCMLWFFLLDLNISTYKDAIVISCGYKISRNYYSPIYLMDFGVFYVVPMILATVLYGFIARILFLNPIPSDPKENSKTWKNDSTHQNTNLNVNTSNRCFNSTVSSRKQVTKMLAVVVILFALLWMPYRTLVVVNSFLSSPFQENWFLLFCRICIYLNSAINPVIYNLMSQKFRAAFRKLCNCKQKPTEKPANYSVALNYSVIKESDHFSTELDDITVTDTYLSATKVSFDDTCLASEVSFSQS
Chain of Thyrotropin receptor (Homo sapiens) (P16473 whole entry, looked up): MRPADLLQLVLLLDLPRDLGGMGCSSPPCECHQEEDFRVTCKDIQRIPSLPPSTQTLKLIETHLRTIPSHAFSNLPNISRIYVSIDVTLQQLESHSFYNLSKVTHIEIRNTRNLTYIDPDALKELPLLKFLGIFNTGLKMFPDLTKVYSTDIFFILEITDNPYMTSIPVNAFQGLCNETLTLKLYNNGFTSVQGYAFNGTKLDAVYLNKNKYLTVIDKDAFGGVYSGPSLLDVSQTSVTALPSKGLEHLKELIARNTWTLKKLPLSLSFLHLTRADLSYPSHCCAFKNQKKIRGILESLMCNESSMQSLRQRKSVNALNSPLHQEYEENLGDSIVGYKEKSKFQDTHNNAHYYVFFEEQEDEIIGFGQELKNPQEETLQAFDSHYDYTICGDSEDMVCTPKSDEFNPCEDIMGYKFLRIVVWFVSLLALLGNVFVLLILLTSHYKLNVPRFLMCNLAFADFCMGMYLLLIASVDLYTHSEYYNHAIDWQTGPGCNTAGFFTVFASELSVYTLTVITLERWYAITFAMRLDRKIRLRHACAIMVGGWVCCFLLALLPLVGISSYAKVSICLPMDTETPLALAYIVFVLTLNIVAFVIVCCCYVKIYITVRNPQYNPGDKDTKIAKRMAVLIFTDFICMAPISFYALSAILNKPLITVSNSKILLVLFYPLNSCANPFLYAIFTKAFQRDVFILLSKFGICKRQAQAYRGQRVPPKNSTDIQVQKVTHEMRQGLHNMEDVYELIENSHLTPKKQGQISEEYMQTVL
Chain of Nuclear receptor subfamily 1 group I member 2 (Homo sapiens) (O75469 whole entry, looked up): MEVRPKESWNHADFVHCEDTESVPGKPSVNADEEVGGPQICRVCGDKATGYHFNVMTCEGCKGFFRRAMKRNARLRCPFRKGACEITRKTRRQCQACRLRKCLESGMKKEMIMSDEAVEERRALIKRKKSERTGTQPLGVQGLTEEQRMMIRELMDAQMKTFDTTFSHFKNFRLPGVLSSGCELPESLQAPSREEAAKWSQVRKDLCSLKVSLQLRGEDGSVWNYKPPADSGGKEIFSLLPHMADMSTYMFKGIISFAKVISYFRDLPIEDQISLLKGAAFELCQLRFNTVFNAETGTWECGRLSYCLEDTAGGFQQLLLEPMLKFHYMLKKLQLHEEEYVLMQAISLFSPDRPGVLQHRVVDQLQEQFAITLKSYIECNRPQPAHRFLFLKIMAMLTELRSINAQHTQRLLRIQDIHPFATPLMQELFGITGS
Chain of Nuclear receptor subfamily 1 group I member 2 (Rattus norvegicus) (Q9R1A7 whole entry, looked up): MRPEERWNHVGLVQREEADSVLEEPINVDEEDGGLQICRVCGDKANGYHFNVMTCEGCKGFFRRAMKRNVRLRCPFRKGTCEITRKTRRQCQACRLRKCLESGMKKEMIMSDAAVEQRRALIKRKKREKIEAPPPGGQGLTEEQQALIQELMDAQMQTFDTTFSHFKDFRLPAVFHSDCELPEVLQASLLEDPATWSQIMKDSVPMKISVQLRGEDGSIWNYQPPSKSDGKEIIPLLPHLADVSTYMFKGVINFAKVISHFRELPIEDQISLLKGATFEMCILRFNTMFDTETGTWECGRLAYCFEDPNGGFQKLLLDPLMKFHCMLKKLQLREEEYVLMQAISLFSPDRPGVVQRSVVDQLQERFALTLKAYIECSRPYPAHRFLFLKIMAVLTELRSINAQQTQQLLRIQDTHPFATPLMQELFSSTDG

COc1ccc(COC=O)cc1
inactive: Potency [1] | outcome [2] | Potency [3] | Potency [4] | Potency [5] | Potency [6] | outcome [7] | outcome [8] | outcome [9] | outcome [10] | outcome [11] | Potency [12] | Potency [13] | outcome [14] | outcome [15] | Potency [16]

CC(C)CCCCCCN
inactive: Potency [1] | outcome [2] | Potency [3] | Potency [4] | Potency [5] | Potency [6] | outcome [7] | outcome [8] | outcome [9] | outcome [10] | outcome [11] | Potency [12] | outcome [17] | Potency [13] | outcome [14] | outcome [15] | Potency [16]

c1ccc(CCCc2ccccn2)cc1
active: Potency [16] 34.4 µM
inactive: Potency [1] | outcome [2] | Potency [3] | Potency [4] | Potency [5] | Potency [6] | outcome [7] | outcome [8] | outcome [9] | outcome [10] | outcome [11] | Potency [12] | outcome [17] | Potency [13] | outcome [14]

NS(=O)(=O)c1cc2c(cc1Cl)NC(CSCc1ccccc1)=NS2(=O)=O
inactive: Potency [1] | outcome [2] | Potency [3] | Potency [4] | Potency [5] | Potency [6] | outcome [7] | outcome [8] | outcome [9] | outcome [10] | outcome [11] | Potency [12] | outcome [17] | Potency [13] | outcome [14] | outcome [15] | Potency [16] | max activation [18] -1.07% | Potency [19] | Potency [20]

NCC[C@H](O)C(=O)N[C@@H]1C[C@H](N)[C@@H](O[C@H]2O[C@H](CN)[C@@H](O)[C@H](O)[C@H]2O)[C@H](O)[C@H]1O[C@H]1O[C@H](CO)[C@@H](O)[C@H](N)[C@H]1O
inactive: activity change, negative = inhibition [1] 0.0742% [at 0.349 µM] | activity change, negative = cytotoxicity [2] 0.765% [at 0.349 µM] | activation [3] 0.26% [at 0.349 µM] | activity change, negative = inhibition [4] 2.43% [at 0.348 µM] | activity change, negative = cytotoxicity [5] 0.454% [at 0.348 µM] | activity change, negative = cytotoxicity [6] 8.45% [at 0.349 µM] | viability change, negative = cytotoxic [7] -7.43% [at 0.29 µM] | activity change, negative = cytotoxicity [8] -7.72% [at 0.29 µM] | activation [9] 5.03% [at 0.29 µM] | activity, negative = inhibition [10] 2.62% [at 0.194 µM] | activation [11] -0.0262% [at 0.218 µM] | activity change, negative = cytotoxicity [12] -0.464% [at 0.349 µM] | caspase activation [17] -1.92% [at 0.349 µM] | activity change, negative = cytotoxicity [13] -5.52% [at 0.349 µM] | caspase-3/7 activation [14] -0.155% [at 0.349 µM] | activity change, negative = cytotoxicity [15] -0.33% [at 0.349 µM] | max activation [18] -10.2% | Potency [19] | Potency [20]

COCCOC(=O)CC#N
inactive: Potency [1] | outcome [2] | Potency [3] | Potency [4] | Potency [5] | Potency [6] | outcome [7] | outcome [8] | outcome [9] | outcome [10] | outcome [11] | Potency [12] | Potency [13] | outcome [14] | outcome [15] | Potency [16]

CCC(=O)Nc1cccc(N)c1
inactive: Potency [1] | outcome [2] | Potency [3] | Potency [4] | Potency [5] | Potency [6] | outcome [7] | outcome [8] | outcome [9] | outcome [10] | outcome [11] | Potency [12] | outcome [17] | Potency [13] | outcome [14] | outcome [15] | Potency [16]
